Assay results as given in PMC4336329 (PLoS ONE, 2015).
About 14,000 (4.5%) of roughly 310,000 compounds showed an effect of 50% or more. Effects have a minus sign here. For the sample, strong results were picked, then their nearest neighbours and some compounds at random.

The compounds below were run against human ether-à-go-go-related gene (hERG) potassium channel (human, UniProt Q12809) (assay: primary screen, population patch clamp on CHO cells stably expressing hERG; higher = less effect of the substance).
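Also: peak tail current of the secondary pulse compared with the same well before compound.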

Chain of human ether-à-go-go-related gene (hERG) potassium channel (Q12809 whole entry, looked up): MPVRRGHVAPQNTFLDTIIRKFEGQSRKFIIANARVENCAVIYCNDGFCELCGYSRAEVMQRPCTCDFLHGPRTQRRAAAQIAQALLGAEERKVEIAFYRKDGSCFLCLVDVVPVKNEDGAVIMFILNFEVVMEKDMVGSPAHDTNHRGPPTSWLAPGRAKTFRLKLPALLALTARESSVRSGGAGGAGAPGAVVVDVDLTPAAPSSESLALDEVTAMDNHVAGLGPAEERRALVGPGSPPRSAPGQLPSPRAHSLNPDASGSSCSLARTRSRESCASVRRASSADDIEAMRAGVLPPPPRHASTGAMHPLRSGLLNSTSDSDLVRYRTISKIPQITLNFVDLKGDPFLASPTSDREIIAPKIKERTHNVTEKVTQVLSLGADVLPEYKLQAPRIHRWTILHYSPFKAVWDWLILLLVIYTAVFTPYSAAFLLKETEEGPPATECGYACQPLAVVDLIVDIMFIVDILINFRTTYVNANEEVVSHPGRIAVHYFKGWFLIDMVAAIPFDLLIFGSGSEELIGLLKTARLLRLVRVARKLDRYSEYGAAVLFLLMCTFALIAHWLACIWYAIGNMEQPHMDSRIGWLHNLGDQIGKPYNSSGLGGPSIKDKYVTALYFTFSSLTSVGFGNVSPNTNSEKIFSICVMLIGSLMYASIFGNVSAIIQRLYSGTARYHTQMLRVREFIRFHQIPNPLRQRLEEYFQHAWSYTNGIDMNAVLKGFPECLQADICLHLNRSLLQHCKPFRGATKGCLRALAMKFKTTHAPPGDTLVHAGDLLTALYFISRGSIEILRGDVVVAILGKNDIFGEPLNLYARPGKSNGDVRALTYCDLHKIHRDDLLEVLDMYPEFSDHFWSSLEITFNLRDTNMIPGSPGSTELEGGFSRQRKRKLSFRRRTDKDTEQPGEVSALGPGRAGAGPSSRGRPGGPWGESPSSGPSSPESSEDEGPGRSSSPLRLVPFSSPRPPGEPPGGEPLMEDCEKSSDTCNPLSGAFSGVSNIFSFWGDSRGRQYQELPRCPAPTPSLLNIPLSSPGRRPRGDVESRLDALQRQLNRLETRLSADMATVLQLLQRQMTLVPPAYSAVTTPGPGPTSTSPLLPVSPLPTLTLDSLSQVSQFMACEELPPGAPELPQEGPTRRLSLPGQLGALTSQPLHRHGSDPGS

| SMILES | hERG current change (%, negative = inhibition) at 10uM [%] |
| --- | --- |
| CCOc1cccc(-c2c(C(=O)N/N=C/c3ccncc3)nnn2-c2nonc2N)c1 | -9.65 |
| O=C(NC(=O)c1cccc(Cl)c1)OC[C@@H]1CCCN2CCCCC12 (stereo partly drawn) | -60.9 |
| NNC(=O)c1ccc(Cn2cc(Br)cn2)cc1 | -2.07 |
| C=CCNC(=O)Nc1cc(Cl)ccc1OC | 7.65 |
| NC(=O)COC(=O)c1ccccc1SCC(=O)NC1CCCCCCC1 | 12 |
| CC1CCCCN1C(=S)Nc1ccc(OC(F)F)cc1 (stereo not drawn) | -40.1 |
| COC(=O)c1ccc(Oc2c(C)oc3cc(OCc4cnn(-c5ccccc5)c4)ccc3c2=O)cc1 | 1.08 |
| O=C(CSc1nc2c(c(C(F)(F)F)n1)CCc1ccccc1-2)NCc1ccccc1 | 6.56 |
| CCOc1ccc2nc(N3CCCCCC3)sc2c1 | -19.2 |
| COCCN1C(=O)N(c2cccc(C)c2)C(=O)C1CC(=O)Nc1cc(OC)cc(OC)c1 (stereo not drawn) | 10.2 |
| CCc1nnc(NC(=O)c2cc(S(=O)(=O)N(CC)CC)ccc2Cl)s1 | -7.31 |
| O=C1/C(=C\c2cccnc2)CN(Cc2ccccc2)C/C1=C\c1cccnc1 | -29.4 |
| CCN(c1ccccc1)S(=O)(=O)c1ccc(C(=O)NCCc2ccc(S(N)(=O)=O)cc2)cc1 | 5.49 |
| Cc1ccc(C(=O)N2CCN(c3cccc(Cl)c3)CC2)cc1C | -13.4 |
| COCc1ccc(CN2CCCC(CCC(=O)NCc3ccc(C)o3)C2)o1 (stereo not drawn) | -16.7 |
| CSc1ncccc1C(=O)Nc1nccs1 | -22.8 |
| Cn1cc(CN2CCC(n3nccc3NC(=O)C3CCCC3)CC2)cn1 | 12.6 |
| CCOc1ccccc1NC(=O)COC(=O)c1cc[n+]([O-])cc1 | 12.3 |
| CN(c1ccccc1C(=O)N1CCCC1)S(C)(=O)=O | -9.73 |
| CCCSc1cc(Cl)nc(N)n1 | -9.06 |
| CCOC(=O)CSc1nc2cc(C(=O)OC)ccc2c(=O)n1CCN1CCOCC1 | -38.4 |
| Cc1cc(C)c(NC(=O)Nc2ccccc2)c(C)n1 | 23.4 |
| Cc1cc(C)n(-c2nc(SCCN(C)C)c3c4c(sc3n2)COC(C)(C)C4)n1 | -59.1 |

| SMILES | hERG current change (%, negative = inhibition) at 10uM [%] |
| --- | --- |
| O=C(c1ccc2c(c1)OCO2)C1CCCN(Cc2ccccn2)C1 (stereo not drawn) | -30.9 |
| COCCNC(=S)NC1CC2CCC(C1)N2Cc1ccccc1 (stereo not drawn) | 2.78 |
| COCCNC(=O)C(c1ccc(F)cc1)N(C(=O)CCC(=O)Nc1ccccn1)c1cccc(C)c1 (stereo not drawn) | 16.2 |
| C/C(=N\NC(=O)C1CC1)c1ccc(OC(F)F)cc1 | 9.94 |
| O=C(N/N=C/c1ccc([N+](=O)[O-])cc1)c1cccnc1 | 0.658 |
| CC(OC(=O)COc1ccccc1Cc1ccccc1)C(=O)N(C)c1ccccc1 (stereo not drawn) | -0.572 |
| C/C(=N\NC(=O)c1c(Br)c(C)nn1C)c1cccc(NC(=O)c2ccccc2C)c1 | -4.71 |
| O=C1CCN(CCc2ccccc2)CCN1CCOc1ccccc1 | -72.8 |
| CC(=O)c1c(C)oc2c1cc(NS(=O)(=O)c1ccc(C(=O)O)cc1)c1ccccc12 | 14.3 |
| O=C(O)C1=C[C@@H](c2coc3ccccc3c2=O)C[C@@H](OCCCCO)O1 | 22.8 |
| O=C(COC(=O)c1cc(S(=O)(=O)NCc2ccccc2)ccc1O)c1cc2ccccc2o1 | 11.9 |
| O=C(NC1CCCC1)C(c1ccncc1)N(C(=O)c1ccco1)c1ccccc1 (stereo not drawn) | -5.61 |
| CN1CCc2nc3ccc(F)cc3c(C(N)=O)c2C1.Cl | -4.4 |
| Nc1nc(COC(=O)C2CC(=O)N(Cc3ccccc3)C2)nc(Nc2ccccc2)n1 (stereo not drawn) | -51.9 |
| COC(=O)c1cc(S(=O)(=O)NCC2CCN(Cc3cc(C)ccc3C)CC2)cn1C | -27.5 |
| CCOC(=O)N1CCN(S(=O)(=O)c2c[nH]c(C(=O)OC)c2)CC1 | 12 |
| COc1ccc(NC(=O)CN(C)C2CCCCC2)cc1Cl | -55 |
| CN1CCC(=O)N([C@H](CN=[N+]=[N-])Cc2ccccc2)CC1 | 17.9 |
| Cc1cc(C)cc(N(C(C)C(=O)N2CCCCC2)S(C)(=O)=O)c1 (stereo not drawn) | 4.06 |
| CCCCn1c(=NC(=O)c2ccco2)c(C(=O)OCC)cc2c(=O)n3cccc(C)c3nc21 | -81.6 |
| CN(Cc1nc(-c2cccs2)no1)CC1(N2CCOCC2)CCCCC1 | -24.2 |
| O=C(O)C(O)C(O)C(=O)O.O=C(c1ccc(F)cc1)C1CCN(CCn2c(=O)[nH]c3ccccc3c2=O)CC1 | -51.8 |
| COC(=O)c1ccc(OC)c(CSc2nnc(COc3ccc(OC)cc3)o2)c1 | -27.1 |

| SMILES | hERG current change (%, negative = inhibition) at 10uM [%] |
| --- | --- |
| c1csc(CNc2nc(-c3cccs3)nc3ccccc23)c1 | -6.81 |
| CC(Oc1cccc(Cl)c1)C(=O)Nc1nc(-c2ccccn2)cs1 (stereo not drawn) | 4.19 |
| COc1ccc(CC[NH+](C)CCCN2CC(c3ccccc3)CC2=O)cc1OC.O=C([O-])C(=O)[O-] (stereo not drawn) | -71.1 |
| COc1ccc(OC)c(NC(=O)CCCN2C(=O)C3C4C=CC(C4)C3C2=O)c1 (stereo not drawn) | -3.43 |
| COc1ccc(-n2ccc(=O)c3c2CCCC3=O)cc1 | 13.5 |
| CC1CCC(C(C)C)C(OC(=O)Cn2c(-c3ccc(Br)cc3)[n+](C)c3ccccc32)C1.[Cl-] (stereo not drawn) | -78.3 |
| CCCCNC(=O)CN1CCN(Cc2ccc3cc(OC)ccc3c2)CC1.O=C(O)C(=O)O | -69 |
| COCCn1c(C)cc(C(=O)COc2ccc(N(C)S(=O)(=O)c3ccc(C)cc3)cc2)c1C | -19.9 |
| O=C(Nc1ccc(Cl)c(Cl)c1)Nc1ccccn1 | 2.95 |
| OC1CCN(Cc2cn(Cc3ccccc3)nc2-c2cc3ccccc3o2)CC1 | -50.7 |
| CCc1cc(=O)oc2c(CNCc3ccc(OC)cc3OC)c(O)c(Cl)cc12.Cl | 13.3 |
| O=C(O)CN1CCN(c2ncc(C(F)(F)F)cc2Cl)CC1 | 11.6 |
| COc1cc(OC)cc(C(=O)NCCCCNC(=O)c2cc(OC)cc(OC)c2)c1 | 4.94 |
| CN1CCCN(C(=O)c2ccc(Cl)cc2)CC1 | 5.68 |
| CN(CC(=O)N1CCCc2c1c(=O)oc1ccc(O)cc21)Cc1ccccc1 | -67.4 |
| O=c1cc(/N=C/c2coc3c(ccc4ccccc43)c2=O)[nH]c(=S)[nH]1 | 11 |
| COc1ccc(NS(=O)(=O)c2ccc(N3CCOCC3)c(NC(=O)c3ccccc3Br)c2)cc1 | -11.2 |
| O=C1NC(=S)N/C1=C/c1cccn1-c1ccc([N+](=O)[O-])cc1 | 12.8 |
| CN(Cc1ccc2ccccc2c1)C(=O)c1ccc(C(F)(F)F)cc1 | 26.1 |
| CCN(CC)C(=O)CSc1nnc(CNc2ccc(F)cc2)o1 | 1.13 |
| COc1cccc(C(=O)NCCCN2CCN(CCCNC(=O)c3cccc(OC)c3)CC2)c1 | -85.4 |
| CC(C)Oc1cccc(C(=O)C2CCCN(C3CCOCC3)C2)c1 (stereo not drawn) | -10.5 |
| CCN(CC)S(=O)(=O)c1ccc(OC)nc1 | 10.4 |
